This note sets out measurements from PubChem BioAssay (NCATS).

The nature of test [1]: qHTS to identify inhibitors of the type 1 interferon - major histocompatibility complex class I in skeletal muscle: primary screen against the NCATS LOPAC collection (AID 1347405).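 Note: lytic HiBiT luminescence reporting HLA-B protein level.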 An outline of the steps: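 Luminescence from HiBiT fused to endogenous HLA-B in CRISPR-engineered human myoblasts served as the read-out. Cells received 4.0 ng/ml IFN-beta plus compound (seven concentrations, 1:4.3 steps, highest 46 uM final) for 24 hrs before lytic detection.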

Test [2] is described as follows: qHTS for inhibitors of adenylyl cyclases using a fission yeast platform: a pilot screen against the NCATS LOPAC library (AID 1347410). An outline of the steps:
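Fission yeast qHTS: CHP2027 cells (AC9-GNAS-PDE4D2, fbp1-GFP), 5x10^6 cells/mL working density, EMM + His/Lys/Ura; LOPAC at up to 57 µM final; 18 h dark, 30C; GFP by laser cytometry. DPI positive control, DMSO vehicle.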

A short description of test [3]: Validation qHTS assay for inhibitors of Activation Induced Cytidine Deaminase (AID): UDG Counterscreen signal (AID 1347427). Note: potency is the fitted concentration of half-maximal effect. An outline of the steps:
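Counterscreen read of UDG activity (2 U/mL, 4/3x) in the FRET deamination format with AID (1 uM, 4/3x), DJC20/DJC23 substrates (250 nM, 4x), 4 h at room temperature. NaOH stop, fluorescence at 560 ex/665 em.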

Test [4] concerns the target Single-stranded DNA cytosine deaminase (Homo sapiens) (UniProt Q9GZX7). The test is described as follows: Validation qHTS assay for inhibitors of Activation Induced Cytidine Deaminase (AID): AID signal (AID 1347429). Note: potency is the fitted concentration of half-maximal effect. An outline of the steps:
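Fluorescence at 540 nm excitation and 590 nm emission reports ssDNA cytosine deamination by AID, with UDG in the same well. Compound-treated reactions ran 4 hr at room temperature with DJC20/DJC23 substrate, followed by 30 min NaOH treatment.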
A general note: qHTS replaces the single test concentration by a dilution series.

Test [5] can be described thus: Primary qHTS for inhibitors of La Crosse Virus (LACV) - induced cell death in SH-SY5Y cells (AID 1508616).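 Note: top concentration of the series differs between compounds; higher means more rescue of cells from virus-induced death.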 A digest of the protocol:
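Protection against LACV-induced cell death is scored in SH-SY5Y cells exposed to compounds and virus (0.01 MOI) for 6 days. Data normalized to virus-infected DMSO wells and virus-free DMSO wells.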

For test [6], the target named is Calcium and integrin-binding protein 1 (Homo sapiens) (UniProt Q99828). The test can be described thus: Primary qHTS for Identification of Calcium Integrin Binding Protein 1 (CIB1) Competitor (AID 1508620).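 Note: GST tagged CIB1 binding a fluorescein labelled alphaIIb integrin peptide tracer; top concentration of the series differs between compounds.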 An outline of the steps:
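Fluorescence polarization competition: GST-tagged CIB1 (1 uM final) preincubated with compound 15 min at room temperature, then FITC-labelled alphaIIb peptide (100 nM final) added. After 15 min at room temperature, polarization read at Ex 480/Em 540.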

Test [7] is described as follows: Primary qHTS for small molecule stabilizers of the endoplasmic reticulum resident proteome: Secreted ER Calcium Modulated Protein (SERCaMP) assay (AID 1508630). A digest of the protocol:
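GLuc-SERCaMP-expressing SH-SY5Y cells, pretreated 16 h with compound, are challenged with thapsigargin to empty ER calcium stores; after 4 h, coelenterazine is added directly to the medium and luminescence is imaged.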

Test [8] can be described thus: qHTS to identify inhibitors of the type 1 interferon - major histocompatibility complex class I in skeletal muscle: primary screen against the NCATS Pharmaceutical Collection (AID 1347407).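 Note: luminescence of HiBiT knocked into endogenous HLA-B as interferon-induced MHC class I level.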 A digest of the protocol:
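Luminescence from HiBiT-tagged endogenous HLA-B*08:01 served as the read-out of IFN-beta-induced MHC class I in CRISPR-engineered C25cl48 myoblasts. Cells received 4 ng/ml IFN-beta plus compound (high final 46 uM, […]) for 24 h.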

The target of test [9] is Protein phosphatase 1D (Homo sapiens) (UniProt O15297). The test can be described thus: RapidFire Mass Spectrometry qHTS Assay for Modulators of WT P53-Induced Phosphatase 1 (WIP1) (AID 1347424).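 Note: amount of dephosphorylated VEPPL-S-QETFS peptide product formed by WIP1; series mostly up to about 63 µM.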 A digest of the protocol: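 10 nM WIP1 preincubated with compounds 1 hr at room temperature in pH 7.5 Tris buffer with 30 mM MgCl2, 1 mM TCEP; 2 uM VEPPL-pS-QETFS phosphopeptide for 5 min, formic acid quench; dephosphorylated product quantified by RapidFire MS against labelled standard.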
Sequence of Protein phosphatase 1D (Homo sapiens) (O15297 whole entry, looked up): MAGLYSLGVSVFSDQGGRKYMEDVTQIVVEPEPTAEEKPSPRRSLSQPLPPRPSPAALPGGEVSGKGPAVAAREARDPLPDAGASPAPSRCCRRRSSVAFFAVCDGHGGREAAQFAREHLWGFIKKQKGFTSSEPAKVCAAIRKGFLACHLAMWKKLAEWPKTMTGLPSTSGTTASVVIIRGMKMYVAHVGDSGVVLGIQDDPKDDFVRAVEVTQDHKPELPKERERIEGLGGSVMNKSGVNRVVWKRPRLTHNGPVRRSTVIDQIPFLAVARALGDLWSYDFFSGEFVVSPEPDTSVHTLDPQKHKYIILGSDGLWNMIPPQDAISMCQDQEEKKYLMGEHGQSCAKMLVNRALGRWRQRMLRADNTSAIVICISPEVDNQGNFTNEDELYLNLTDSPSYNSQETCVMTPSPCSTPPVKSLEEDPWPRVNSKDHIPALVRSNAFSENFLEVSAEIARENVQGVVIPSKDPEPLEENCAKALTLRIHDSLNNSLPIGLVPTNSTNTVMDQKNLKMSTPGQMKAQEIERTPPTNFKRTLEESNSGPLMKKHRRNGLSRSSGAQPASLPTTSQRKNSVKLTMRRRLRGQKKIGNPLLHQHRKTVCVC

For test [10] the target is unchanged. The test can be described thus: Rhodamine-PBP qHTS Assay for Modulators of WT P53-Induced Phosphatase 1 (WIP1) (AID 1347425). An outline of the steps:
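Read-out: Rhodamine-PBP fluorescence (ex 525/em 598 nm) for released Pi, read each minute for 11 min after adding 10 uM VEPPL-pS-QETFS; signal taken as f1 minus pre-substrate f0. Enzyme 5 nM WIP1 with 1 hr room-temperature compound preincubation.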

Test [11] can be described thus: qHTS to identify inhibitors of the type 1 interferon - major histocompatibility complex class I in skeletal muscle: primary screen against the NCATS Mechanism Interrogation Plate v5.0 (MIPE) Libary (AID 1347411). Note: nearly all actives have a fitted effect of over 65% in size. A digest of the protocol:
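Luminescence from HiBiT-tagged endogenous HLA-B*08:01 served as the MHC class I read-out. CRISPR-engineered C25cl48 human myoblasts received 4.0 ng/ml IFN-beta plus compound for 24 hrs, with an 11-point, 1:3 series topping at 46 uM final.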

The target in test [12] is Calcium and integrin-binding protein 1 (Homo sapiens) (UniProt Q99828). The test can be described thus: Validation qHTS for Identification of Calcium Integrin Binding protein 1 (CIB1) Competitor (AID 1508618). A digest of the protocol:
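CIB1-GST (1 uM final) in 5 mM HEPES pH 7.4, 125 mM NaCl, 5 mM CaCl2, 0.01% Tween20 was preincubated 15 min at room temperature with compound (up to 114 uM), then FITC-alphaIIb peptide (100 nM) added for 15 min; fluorescence polarization read.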

The target of test [13] is Lysine-specific demethylase 5B (Homo sapiens) (UniProt Q9UGL1). The test is described as follows: Optimization screen for KDM5B Histone Demethylases FDH coupled qHTS against the LOPAC library (AID 1347166). A digest of the protocol: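 KDM5BDeltaAP (200nM final) preincubated 10 min with compound, then 12.5uM H3K4Me3, 25uM a-ketoglutarate, ascorbate, Fe(II), NAD+ and FDH added; 50mM HEPES pH 7.5, 0.01% Tween-20. NADH fluorescence (340/450 nm) change over 30 min, room temperature.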
Sequence of Lysine-specific demethylase 5B (Homo sapiens) (Q9UGL1 whole entry, looked up): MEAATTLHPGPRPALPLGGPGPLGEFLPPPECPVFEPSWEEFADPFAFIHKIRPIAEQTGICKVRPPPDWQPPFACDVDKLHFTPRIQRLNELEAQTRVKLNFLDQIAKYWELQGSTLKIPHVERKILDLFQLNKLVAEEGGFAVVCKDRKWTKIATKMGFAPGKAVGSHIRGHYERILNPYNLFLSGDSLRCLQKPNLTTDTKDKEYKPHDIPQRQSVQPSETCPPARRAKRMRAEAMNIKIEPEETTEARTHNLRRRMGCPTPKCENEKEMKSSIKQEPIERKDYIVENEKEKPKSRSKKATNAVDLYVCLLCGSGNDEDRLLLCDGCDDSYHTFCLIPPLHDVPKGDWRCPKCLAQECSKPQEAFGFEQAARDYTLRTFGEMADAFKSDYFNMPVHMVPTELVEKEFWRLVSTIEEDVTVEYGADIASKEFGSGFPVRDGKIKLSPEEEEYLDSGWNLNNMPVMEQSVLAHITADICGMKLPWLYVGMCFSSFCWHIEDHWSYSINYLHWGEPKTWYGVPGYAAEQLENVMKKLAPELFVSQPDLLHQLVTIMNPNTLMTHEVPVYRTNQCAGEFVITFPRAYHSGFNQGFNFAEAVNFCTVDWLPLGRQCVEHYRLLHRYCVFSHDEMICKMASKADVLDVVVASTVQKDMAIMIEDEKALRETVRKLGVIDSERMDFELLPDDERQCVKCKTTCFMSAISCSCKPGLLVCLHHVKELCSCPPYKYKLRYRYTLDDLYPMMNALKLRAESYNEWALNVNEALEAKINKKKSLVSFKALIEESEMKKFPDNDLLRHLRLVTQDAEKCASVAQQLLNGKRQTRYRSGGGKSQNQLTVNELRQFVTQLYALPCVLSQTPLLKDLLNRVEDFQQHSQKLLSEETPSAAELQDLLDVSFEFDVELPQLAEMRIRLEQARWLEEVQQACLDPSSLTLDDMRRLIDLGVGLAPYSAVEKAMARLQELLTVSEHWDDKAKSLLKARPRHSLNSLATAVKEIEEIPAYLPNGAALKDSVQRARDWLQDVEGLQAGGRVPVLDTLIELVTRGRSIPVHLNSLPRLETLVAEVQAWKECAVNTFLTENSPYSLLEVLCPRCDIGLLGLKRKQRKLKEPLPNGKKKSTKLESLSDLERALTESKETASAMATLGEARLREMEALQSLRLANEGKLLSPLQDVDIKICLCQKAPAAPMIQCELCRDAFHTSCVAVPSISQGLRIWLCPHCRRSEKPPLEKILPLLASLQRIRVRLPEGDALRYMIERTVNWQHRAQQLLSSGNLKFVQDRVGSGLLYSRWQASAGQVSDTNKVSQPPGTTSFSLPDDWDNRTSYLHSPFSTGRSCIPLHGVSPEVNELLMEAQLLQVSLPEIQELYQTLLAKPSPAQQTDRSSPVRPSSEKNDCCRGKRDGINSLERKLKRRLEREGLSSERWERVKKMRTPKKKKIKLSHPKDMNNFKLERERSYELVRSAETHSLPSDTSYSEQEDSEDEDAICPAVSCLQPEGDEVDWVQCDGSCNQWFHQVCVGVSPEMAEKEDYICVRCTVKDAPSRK

Test [14] in a line: Counterscreen qHTS for small molecule stabilizers of the endoplasmic reticulum resident proteome: GLuc-NoTag assay (AID 1508627). Note: series mostly up to about 76 µM. An outline of the steps:
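SH-SY5Y cells stably expressing constitutively secreted GLuc without SERCaMP tag, exposed to compound for 19 hr, then to 100 nM thapsigargin for 4 hr at 37C. Medium luciferase was read by coelenterazine luminescence without lysis.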

A short description of test [15]: Confirmatory qHTS for small molecule stabilizers of the endoplasmic reticulum resident proteome: Secreted ER Calcium Modulated Protein (SERCaMP) assay (AID 1508628). Note: potency is the fitted concentration of half-maximal effect; nearly all actives have a fitted effect of over 40% in size. A digest of the protocol: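 SH-SY5Y cells stably expressing GLuc-SERCaMP, treated 16 h with compound (primary 1.53, 7.67, 38.3 uM; confirmation 11 concentrations, up to 76.6 uM), then 100 nM thapsigargin for 4 h. Secreted Gaussia luciferase in medium read by coelenterazine luminescence.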

Test [16] is described as follows: Vero cells viability qHTS for Zika virus inhibitors (AID 1347167). A digest of the protocol:
(§1)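 Cells seeded at 2.5 x 10^5 cells/mL in DMEM with 4% FBS and attached overnight at 37 degrees C, then exposed to compound for 24 to 48 hours. Viability read as ATP content by CellTiter Glo luminescence.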

Test [17] is described as follows: HepG2 cells viability qHTS for Zika virus inhibitors (AID 1347168). An outline of the steps:
as §1

Test [18] in a line: Tertiary RLuc qRT-PCR qHTS assay for Zika virus inhibitors (AID 1347169). Note: top concentration of the series differs between compounds; nearly all actives have a fitted effect of over 55% in size. An outline of the steps:
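Vero, 1,000 cells/well, o/n 37 C; cpd pinned in DMSO; ZIKV-RLuc Cambodian, MOI 1-2, 48-72 h 37 C; live-cell RLuc substrate, lum read at 1-1.5 h.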
In general terms: In qPCR the cycle at which signal appears reflects the starting amount.

A number with no mark means an inactive call. Inconclusive results are not listed. Activity calls are given as the source filed them. Calls come from the whole dose curve; as a rule, active = well fitted curve in the direction sought with a large enough effect; inconclusive = small, poorly fitted or top-dose-only effect, or another doubt; inactive = no such curve, though single readings can be large; an effect the other way counts as inactive or inconclusive.

Sequence of Single-stranded DNA cytosine deaminase (Homo sapiens) (Q9GZX7 whole entry, looked up): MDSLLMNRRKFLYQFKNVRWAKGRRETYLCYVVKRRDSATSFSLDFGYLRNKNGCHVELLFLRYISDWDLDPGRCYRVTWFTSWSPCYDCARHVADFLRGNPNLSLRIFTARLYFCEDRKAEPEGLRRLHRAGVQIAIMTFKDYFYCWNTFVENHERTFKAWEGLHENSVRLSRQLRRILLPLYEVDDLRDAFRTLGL
Sequence of Calcium and integrin-binding protein 1 (Homo sapiens) (Q99828 whole entry, looked up): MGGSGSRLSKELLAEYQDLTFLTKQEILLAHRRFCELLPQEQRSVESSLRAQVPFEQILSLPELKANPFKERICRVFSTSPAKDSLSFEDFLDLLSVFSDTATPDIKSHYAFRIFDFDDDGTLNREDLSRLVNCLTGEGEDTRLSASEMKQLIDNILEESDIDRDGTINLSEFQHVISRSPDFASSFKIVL

Consider `Cc1cc(N)c2ccccc2[n+]1CCCCCCCCCC[n+]1c(C)cc(N)c2ccccc21`, for which the Potency result in test [1] and in test [7] was “inactive” each time. Moreover, the molecule was classed as inactive in [2], in test [5] and in test [6]. Also, the results for the Potency in test [3] and in [4] were 89.1 µM (active) and 50.1 µM (active), respectively.

On to `CN1CCC[C@@H]1Cc1c[nH]c2ccc(CCS(=O)(=O)c3ccccc3)cc12`, for which the Potency result in test [1] and in [8] was “inactive” each time. Moreover, the outcome in [9], in test [10], in test [5] and in test [6] was inactive.

`NC(=O)c1ncn([C@@H]2O[C@H](CO)[C@@H](O)[C@H]2O)c1N`: the Potency result in test [8] and in test [11] was “inactive” throughout. Further, the outcome in test [9], in test [10], in [5] and in [6] was inactive.

For `CC(C)c1c(C(=O)Nc2ccccc2)c(-c2ccccc2)c(-c2ccc(F)cc2)n1CC[C@@H](O)C[C@@H](O)CC(=O)O`, the Potency entry in [1], in test [8] and in test [11] was “inactive” in each case. Also, the outcome in test [2], in test [9], in [10], in test [5], in [12] and in [6] was inactive.

With `COc1ccc2[nH]c(S(=O)Cc3ncc(C)c(OC)c3C)nc2n1` (stereo not drawn), the Potency result in test [8], in test [11] and in [7] was “inactive” throughout. In addition, the molecule was classed as inactive in test [9], in test [10] and in test [5].

For `CN(C)CCCN1c2ccccc2CCc2ccccc21`, the call in test [13], in test [2], in [9] and in [10] was inactive. For the same molecule, in test [14], the Potency entry was “inactive”.

Consider `CC1=C(CC(=O)O)c2cc(F)ccc2/C1=C\c1ccc(S(C)=O)cc1` (stereo not drawn), for which the Potency entry in [1], in test [8], in test [3], in test [4] and in [7] was “inactive” throughout. The molecule was classed as inactive in [2], in [9], in test [10] and in test [5].

For the molecule `CCCCCCCCCCCCCCCC(=O)NCCO`, the call in [13], in test [9], in test [10], in test [5] and in test [6] was inactive. The Potency entry in test [3], in test [4], in [14] and in [7] was “inactive” each time.

As to `OC[C@H]1O[C@@H](O[C@@H]2[C@@H](CO)O[C@](O)(CO)[C@H]2O)[C@H](O)[C@@H](O)[C@H]1O`, the Potency entry in test [8], in test [11] and in [7] was “inactive” each time. Besides, the molecule was called inactive in test [9], in [10], in [5] and in test [6].

With `Cn1c(=O)c2c(ncn2CC2OCCO2)n(C)c1=O`, the Potency result in [8] and in test [11] was “inactive” each time. Besides, the result in test [9], in test [10], in test [5] and in test [6] was inactive.

Turning to `CN1CCN(C2Cc3ccccc3Sc3ccc(Cl)cc32)CC1` (stereo not drawn), the call in [13], in test [2], in test [9], in [10], in test [5] and in test [6] was inactive. Further, the Potency entry in test [3] and in test [4] was “inactive” each time. In addition, the Potency in [15] is 17.8 µM (active).

Consider `N[C@H](C(=O)O)c1ccc(O)cc1`, for which the Potency entry in [16] and in test [18] was “inactive” in each case. In addition, the outcome in [17], in test [9], in test [10], in test [5] and in test [6] was inactive.

For `CC(C)NC[C@H](O)c1ccc(O)c(O)c1`, the Potency entry in test [1], in [3], in test [4] and in [7] was “inactive” in each case. The result in [5] was inactive.

As for `CCN(CC)CCCC(C)Nc1c2ccc(Cl)cc2nc2ccc(OC)cc12` (stereo not drawn), the Potency result in test [8], in test [3], in test [4] and in test [7] was “inactive” throughout. Moreover, the molecule was called inactive in test [9], in test [10] and in [5].
